Laboratory results published in the supplement of paper PMC12669032.

Legend:
Test in all cases: growth AUC relative to DMSO control (median of replicates) (fraction); higher = more growth (less inhibition), active = hit call of the paper
Conditions in all cases: 20 µM; 24 h;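 active = AUC reduced over 20% with Padj below 0.05 in at least 2 of 3 replicates; inactive = otherwise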
Akkermansia muciniphila = system: Akkermansia muciniphila
Summary of the method: (§1)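 For each compound at 20 µM (1% DMSO), gut bacterial monocultures seeded at OD600 0.05 grew anaerobically in mGAM at 37 °C in round-bottom 96-well plates. Hourly OD600 readings over 24 h gave growth curves whose minimum OD was set to 0. Area under these curves was normalised to the plate median of solvent-only wells, or to row and column medians on the industrial chemical plate. Values are medians of three biological replicates grown on separate days.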

Bacteroides caccae = system: Bacteroides caccae
Summary of the method: as §1

Bacteroides clarus = system: Bacteroides clarus
Summary of the method: as §1

Bacteroides dorei = system: Bacteroides dorei
Summary of the method: as §1

Bacteroides stercoris = system: Bacteroides stercoris
Summary of the method: as §1

[1] = system: Bacteroides thetaiotaomicron
Summary of the method: as §1

Bacteroides uniformis = system: Bacteroides uniformis
Summary of the method: as §1

[2] = system: Bifidobacterium longum subsp. longum
Summary of the method: as §1

Clostridium difficile = system: Clostridium difficile
Summary of the method: as §1

Collinsella aerofaciens = system: Collinsella aerofaciens
Summary of the method: as §1

Measured: growth AUC

COP(=S)(OC)Oc1ccc(S(C)=O)c(C)c1 (stereo not given)
inactive: Akkermansia muciniphila 0.88 | Bacteroides caccae 1.02 | Bacteroides clarus 1.01 | Bacteroides dorei 1.03 | Bacteroides stercoris 1.16 | [1] 0.962 | Bacteroides uniformis 1.03 | [2] 1.02 | Clostridium difficile 1.01 | Collinsella aerofaciens 1.03

COc1ccc(C(c2ccc(OC)cc2)C(Cl)(Cl)Cl)cc1
active: Bacteroides stercoris 0.49 | [1] 0.776
inactive: Akkermansia muciniphila 0.973 | Bacteroides caccae 0.92 | Bacteroides clarus 0.849 | Bacteroides dorei 0.926 | Bacteroides uniformis 0.813 | [2] 0.926 | Clostridium difficile 0.988 | Collinsella aerofaciens 0.975

CCOP(=S)(OCC)SCSc1ccc(Cl)cc1
inactive: Akkermansia muciniphila 1.04 | Bacteroides caccae 0.954 | Bacteroides clarus 0.972 | Bacteroides dorei 0.984 | Bacteroides stercoris 1.09 | [1] 0.987 | Bacteroides uniformis 0.943 | [2] 1.03 | Clostridium difficile 1 | Collinsella aerofaciens 0.963

O=C(O)c1nc(Cl)ccc1Cl
inactive: Akkermansia muciniphila 1.11 | Bacteroides caccae 1.01 | Bacteroides clarus 1.02 | Bacteroides dorei 1.03 | Bacteroides stercoris 1.11 | [1] 0.993 | Bacteroides uniformis 1.01 | [2] 1.03 | Clostridium difficile 0.975 | Collinsella aerofaciens 0.982

CCN(CC)N=O
inactive: Akkermansia muciniphila 1 | Bacteroides caccae 1 | Bacteroides clarus 1 | Bacteroides dorei 1.04 | Bacteroides stercoris 1.04 | [1] 1.01 | Bacteroides uniformis 1 | [2] 1.05 | Clostridium difficile 1.02 | Collinsella aerofaciens 0.991

COCC(C)N(C(=O)CCl)c1c(C)csc1C (stereo not given)
inactive: Akkermansia muciniphila 1.35 | Bacteroides caccae 1.03 | Bacteroides clarus 1.01 | Bacteroides dorei 0.929 | Bacteroides stercoris 1.04 | [1] 0.973 | Bacteroides uniformis 0.93 | [2] 0.841 | Clostridium difficile 0.847 | Collinsella aerofaciens 0.922

CC(C)=NOCCOC(=O)[C@@H](C)Oc1ccc(Oc2cnc3cc(Cl)ccc3n2)cc1
inactive: Akkermansia muciniphila 0.861 | Bacteroides caccae 0.965 | Bacteroides clarus 1 | Bacteroides dorei 0.958 | Bacteroides stercoris 0.876 | [1] 0.937 | Bacteroides uniformis 0.899 | [2] 0.924 | Clostridium difficile 0.981 | Collinsella aerofaciens 0.954

CCCOc1nn(C(=O)[N-]S(=O)(=O)c2ccccc2C(=O)OC)c(=O)n1C.[Na+]
inactive: Akkermansia muciniphila 0.978 | Bacteroides caccae 1.02 | Bacteroides clarus 0.979 | Bacteroides dorei 1.02 | Bacteroides stercoris 1.13 | [1] 0.992 | Bacteroides uniformis 0.972 | [2] 1.01 | Clostridium difficile 0.994 | Collinsella aerofaciens 1.02

O=[N+]([O-])c1cc(C(F)(F)F)c(Cl)c([N+](=O)[O-])c1Nc1ncc(C(F)(F)F)cc1Cl
active: Bacteroides caccae 0.55 | Bacteroides clarus 0.322 | Bacteroides dorei 0.672 | Bacteroides stercoris 0.00814 | [1] 0.0138 | Bacteroides uniformis 0.0147 | [2] 0.705
inactive: Akkermansia muciniphila 1.01 | Clostridium difficile 0.914 | Collinsella aerofaciens 0.886

Cc1ccccc1CO[C@@H]1C[C@@]2(C(C)C)CC[C@]1(C)O2 (mixture of isomers)
inactive: Akkermansia muciniphila 1.08 | Bacteroides caccae 0.955 | Bacteroides clarus 0.967 | Bacteroides dorei 0.977 | Bacteroides stercoris 1.02 | [1] 1.01 | Bacteroides uniformis 0.997 | [2] 1.03 | Clostridium difficile 1.04 | Collinsella aerofaciens 1.01

CCCCOC(=O)[C@@H](C)Oc1ccc(Oc2ccc(C#N)cc2F)cc1
inactive: Akkermansia muciniphila 1.1 | Bacteroides caccae 0.973 | Bacteroides clarus 1 | Bacteroides dorei 0.969 | Bacteroides stercoris 0.973 | [1] 0.954 | Bacteroides uniformis 0.975 | [2] 0.984 | Clostridium difficile 0.981 | Collinsella aerofaciens 0.984

CCC/C(=N\OCC)C1=C(O)CC(CC(C)SCC)CC1=O (stereo not given)
inactive: Akkermansia muciniphila 0.936 | Bacteroides caccae 1.01 | Bacteroides clarus 0.989 | Bacteroides dorei 1.02 | Bacteroides stercoris 0.974 | [1] 0.992 | Bacteroides uniformis 1.01 | [2] 0.85 | Clostridium difficile 1.01 | Collinsella aerofaciens 1.01

CNC(=O)Oc1ccccc1C(C)C
inactive: Akkermansia muciniphila 1.08 | Bacteroides caccae 1.01 | Bacteroides clarus 1.04 | Bacteroides dorei 1.03 | Bacteroides stercoris 1.23 | [1] 1.01 | Bacteroides uniformis 1.01 | [2] 0.965 | Clostridium difficile 1.02 | Collinsella aerofaciens 0.986

C=CCOC(=O)C(C)(C)OC(=O)c1cc(-n2c(=O)cc(C(F)(F)F)n(C)c2=O)ccc1Cl
inactive: Akkermansia muciniphila 1.14 | Bacteroides caccae 0.949 | Bacteroides clarus 1.01 | Bacteroides dorei 0.969 | Bacteroides stercoris 1.09 | [1] 0.974 | Bacteroides uniformis 0.975 | [2] 0.96 | Clostridium difficile 0.964 | Collinsella aerofaciens 0.961

CC(C)OC(=O)Nc1ccccc1
inactive: Akkermansia muciniphila 0.984 | Bacteroides caccae 1.02 | Bacteroides clarus 1.02 | Bacteroides dorei 1.07 | Bacteroides stercoris 1.12 | [1] 1.01 | Bacteroides uniformis 0.98 | [2] 0.988 | Clostridium difficile 1.05 | Collinsella aerofaciens 1.02

O=C(NC(=O)c1ccccc1Cl)Nc1ccc(OC(F)(F)F)cc1
inactive: Akkermansia muciniphila 1.06 | Bacteroides caccae 0.915 | Bacteroides clarus 0.964 | Bacteroides dorei 0.927 | Bacteroides stercoris 0.802 | [1] 0.962 | Bacteroides uniformis 1.01 | [2] 0.986 | Clostridium difficile 0.946 | Collinsella aerofaciens 0.937

CC1(C)CCC(Cc2ccc(Cl)cc2)C1(O)Cn1cncn1 (stereo not given)
inactive: Akkermansia muciniphila 1.01 | Bacteroides caccae 0.874 | Bacteroides clarus 0.925 | Bacteroides dorei 0.98 | Bacteroides stercoris 1.35 | [1] 0.93 | Bacteroides uniformis 0.937 | [2] 1.03 | Clostridium difficile 0.973 | Collinsella aerofaciens 0.95

CCCN(CCC)c1c([N+](=O)[O-])cc(C(C)C)cc1[N+](=O)[O-]
inactive: Akkermansia muciniphila 1.12 | Bacteroides caccae 1.01 | Bacteroides clarus 0.978 | Bacteroides dorei 0.994 | Bacteroides stercoris 0.991 | [1] 0.962 | Bacteroides uniformis 1.03 | [2] 1.02 | Clostridium difficile 0.991 | Collinsella aerofaciens 0.99

CO/C=C(/C(=O)OC)c1ccccc1COc1cccc(C(F)(F)F)n1
inactive: Akkermansia muciniphila 0.949 | Bacteroides caccae 0.984 | Bacteroides clarus 0.945 | Bacteroides dorei 0.995 | Bacteroides stercoris 0.91 | [1] 0.936 | Bacteroides uniformis 0.927 | [2] 0.983 | Clostridium difficile 1.01 | Collinsella aerofaciens 0.978

CCOP(=O)(NC(C)C)Oc1ccc(SC)c(C)c1 (stereo not given)
inactive: Akkermansia muciniphila 1.19 | Bacteroides caccae 0.974 | Bacteroides clarus 0.982 | Bacteroides dorei 0.877 | Bacteroides stercoris 0.92 | [1] 0.998 | Bacteroides uniformis 0.931 | [2] 1.01 | Clostridium difficile 0.976 | Collinsella aerofaciens 0.95

COP(=O)(OC)OC=C(Cl)Cl
inactive: Akkermansia muciniphila 1.04 | Bacteroides caccae 1.05 | Bacteroides clarus 1.01 | Bacteroides dorei 0.984 | Bacteroides stercoris 1.17 | [1] 1.03 | Bacteroides uniformis 1.03 | [2] 1.04 | Clostridium difficile 1.05 | Collinsella aerofaciens 1.01

CN(C(=O)COc1nc2ccccc2s1)c1ccccc1
inactive: Akkermansia muciniphila 1.06 | Bacteroides caccae 0.925 | Bacteroides clarus 1.03 | Bacteroides dorei 0.956 | Bacteroides stercoris 1.26 | [1] 0.96 | Bacteroides uniformis 0.934 | [2] 1.12 | Clostridium difficile 0.982 | Collinsella aerofaciens 1.01

C=CC1(C)OC(=O)N(c2cc(Cl)cc(Cl)c2)C1=O (stereo not given)
inactive: Akkermansia muciniphila 1.02 | Bacteroides caccae 0.985 | Bacteroides clarus 0.958 | Bacteroides dorei 1 | Bacteroides stercoris 0.994 | [1] 0.989 | Bacteroides uniformis 0.99 | [2] 0.917 | Clostridium difficile 1.02 | Collinsella aerofaciens 0.999

C[C@@H](Oc1ccc(Oc2ncc(C(F)(F)F)cc2Cl)cc1)C(=O)O
inactive: Akkermansia muciniphila 0.971 | Bacteroides caccae 0.97 | Bacteroides clarus 0.964 | Bacteroides dorei 0.942 | Bacteroides stercoris 1.02 | [1] 0.992 | Bacteroides uniformis 0.975 | [2] 0.912 | Clostridium difficile 0.99 | Collinsella aerofaciens 0.994

COP(=O)(OC)Oc1ccc(SC)c(C)c1
inactive: Akkermansia muciniphila 0.861 | Bacteroides caccae 0.994 | Bacteroides clarus 0.978 | Bacteroides dorei 1.03 | Bacteroides stercoris 0.981 | [1] 0.979 | Bacteroides uniformis 0.982 | [2] 1 | Clostridium difficile 0.999 | Collinsella aerofaciens 0.993

C#CCOS(=O)OC1CCCCC1Oc1ccc(C(C)(C)C)cc1 (mixture of isomers)
inactive: Akkermansia muciniphila 1.08 | Bacteroides caccae 0.98 | Bacteroides clarus 0.976 | Bacteroides dorei 0.984 | Bacteroides stercoris 0.916 | [1] 0.991 | Bacteroides uniformis 0.99 | [2] 0.908 | Clostridium difficile 0.956 | Collinsella aerofaciens 0.975

Cc1cc(C)c(C2=C(OC(=O)CC(C)(C)C)C3(CCCC3)OC2=O)c(C)c1
inactive: Akkermansia muciniphila 1.2 | Bacteroides caccae 0.977 | Bacteroides clarus 1 | Bacteroides dorei 0.988 | Bacteroides stercoris 1.23 | [1] 1.05 | Bacteroides uniformis 0.958 | [2] 1.05 | Clostridium difficile 0.98 | Collinsella aerofaciens 1.02

CO/C=C(/C(=O)OC)c1ccccc1Oc1cc(Oc2ccccc2C#N)ncn1
inactive: Akkermansia muciniphila 1.05 | Bacteroides caccae 1.01 | Bacteroides clarus 0.967 | Bacteroides dorei 0.997 | Bacteroides stercoris 0.864 | [1] 0.965 | Bacteroides uniformis 0.914 | [2] 0.977 | Clostridium difficile 0.973 | Collinsella aerofaciens 0.994
